Test results reported in the supplement of paper PMC10981050.
Where “and” joins values, the source holds several entries; their conditions need not be identical. Identical values can stand only once. Counter-ions that a name gives are not always drawn.

How the values were obtained:
Experiment in all cases: cell viability relative to vehicle control; higher = less cytotoxic
Details in all cases: 10 µM
K562 = tested on: K562
Summary of the method: (§1)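 Screening covered the Selleck bioactive, kinase and epigenetic probe libraries, less identity-inconsistent compounds, on CRISPR-edited mutant clones and isogenic wild-type clones of four leukaemia lines. Cells, at 2000 per well in 50 µL medium, received a single 10 µM acoustically dispensed dose. After 48 h the supernatant was removed and CellTiter-Glo luminescence was read. Viability was analysed in Genedata Screener as percent of the on-plate vehicle control.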

MARIMO = tested on: MARIMO
Summary of the method: as §1

MOLM14 = tested on: MOLM14
Summary of the method: as §1

OCI-AML2 = tested on: OCI-AML2
Summary of the method: as §1

| Compound | cell viability (K562; SRSF2 genotype: SRSF2 P95H/wt) | cell viability (K562; SRSF2 genotype: SRSF2 wt/wt) | cell viability (MARIMO; SRSF2 genotype: SRSF2 P95H/wt) | cell viability (MARIMO; SRSF2 genotype: SRSF2 wt/wt) | cell viability (MOLM14; SRSF2 genotype: SRSF2 P95H/wt) | cell viability (MOLM14; SRSF2 genotype: SRSF2 wt/wt) | cell viability (OCI-AML2; SRSF2 genotype: P95H/wt) | cell viability (OCI-AML2; SRSF2 genotype: wt/wt) |
| --- | --- | --- | --- | --- | --- | --- | --- | --- |
| O=C(c1ccc(Cl)cc1)N(Cc1ccccc1)C1CCCCC1 | 86.1% and 92.9% | 92.3% | 75.2% | 84.1% | 78.1% | 94.6% | 72.5% | 81.8% |
| Cc1nc(C(=O)NCC(=O)O)c(O)c2ccc(Oc3ccccc3)cc12 [Roxadustat (FG-4592)] | 89.4% and 79.4% | 85.7% | 79.1% | 82.7% | 88.5% | 84.3% | 83.9% | 87.5% |
| O=C(O)COCCN1CCN(C(c2ccccc2)c2ccc(Cl)cc2)CC1 (stereo not given) [Cetirizine Dihydrochloride] | 94.7% and 100% | 98.7% | 95% | 93.1% | 94.2% | 100% | 103% | 101% |
| O=C(Nc1ccc(Br)cc1)c1c(O)cccc1O [Resorantel] | 17.7% and 15.3% | 19.6% | 38.7% | 39.3% | 17.5% | 11.8% | 4.86% | 14.2% |
| COc1cc(C(=O)O)ccc1O [Vanillic acid] | 103% and 97.7% | 111% | 98.9% | 105% | 102% | 108% | 104% | 113% |
| C=C[C@](C)(O)CC[C@@H]1[C@@]2(C)CCCC(C)(C)[C@@H]2CC[C@@]1(C)O [Sclareol] | 93.2% and 93.5% | 95.6% | 94.5% | 94.3% | 106% | 103% | 89.2% | 85.1% |
| CO/N=C(\C(=O)N[C@@H]1C(=O)N2C(C(=O)[O-])=C(C[n+]3cccc4c3CCC4)CS[C@H]12)c1csc(N)n1 [Cefpirome sulfate] | 100% and 107% | 106% | 94.2% | 108% | 103% | 103% | 101% | 104% |
| CCc1nc(-c2cccc(C)c2)c(-c2ccnc(NC(=O)c3ccccc3)c2)s1 | 75.8% and 73% | 66.3% | 72.3% | 64% | 76.5% | 86.7% | 83.7% | 76.5% |
| Cc1cn([C@H]2C[C@H](O)[C@@H](CO)O2)c(=O)[nH]c1=O [Thymidine] | 98.3% and 88% | 98.2% | 96.6% | 102% | 92.5% | 99.7% | 91.8% | 99.9% |
| C=C[C@]1(C)C[C@@H](OC(=O)CSCCN(CC)CC)[C@]2(C)[C@H](C)CC[C@]3(CCC(=O)[C@H]32)[C@@H](C)[C@@H]1O [Tiamulin fumarate] | 85.7% and 84.7% | 89.8% | 93.4% | 91.3% | 94.2% | 93.7% | 88.6% | 96.6% |
| Oc1cc(O)c(Cl)cn1 [Gimeracil] | 105% and 98.5% | 92.4% | 101% | 109% | 102% | 107% | 101% | 111% |
| C=CC(=O)N[C@H]1CCOC[C@H]1Nc1ncc2cc(-c3c(Cl)c(OC)cc(OC)c3Cl)ccc2n1 | 78.2% and 81.3% | 80.2% | 85.8% | 90.5% | 78.8% | 79.8% | 66.8% | 72.7% |
| NCCOc1cc(C(=O)Nc2cc(OCCN)c3ccccc3n2)nc(C(=O)Nc2cc(OCCN)c3ccccc3n2)c1 [Pyridostatin Trifluoroacetate Salt] | 87.7% and 94.2% | 72.6% | 83.8% | 84.5% | 57.4% | 33.6% | 6.12% | 17.8% |
| COc1ccc(C2=NC(c3ccc(Cl)cc3)C(c3ccc(Cl)cc3)N2C(=O)N2CCNC(=O)C2)c(OC(C)C)c1 (stereo not given) [Nutlin-3b] | 90.3% and 93.2% | 89.3% | 87.5% | 97.1% | 77.2% | 86.7% | 84.5% | 89.8% |
| CCOc1ccccc1N=Nc1c(C)[nH]n(-c2nc(-c3ccccc3)cs2)c1=O | 95.7% and 103% | 91.9% | 101% | 96.5% | 97.8% | 95.9% | 108% | 97.2% |
| COc1nc(C)nc(Cl)c1NC1=NCCN1 [Moxonidine] | 101% and 86.7% | 84.3% | 87.2% | 95.5% | 89.9% | 94.8% | 97.5% | 89.6% |
| O=[N+]([O-])c1ccc(S(=O)(=O)N2CCN(c3ccnc4cc(Cl)ccc34)CC2)c([N+](=O)[O-])c1 | 69.2% and 80.5% | 71.8% | 27.1% | 30.7% | 2.07% | 22.7% | 0.47% | 0.54% |
| CNc1nc(-c2ccc3c(N)n[nH]c3c2)cc(N2C[C@@H](C(=O)NC3CCCCC3)CC[C@H]2C)n1 | 78.3% and 74.9% | 73.5% | 72.1% | 72.8% | 42.3% | 39.5% | 47.6% | 40.7% |
| COc1cc(C(=O)O)ccc1NC(=O)[C@@H]1N[C@@H](CC(C)(C)C)[C@](C#N)(c2ccc(Cl)cc2F)[C@H]1c1cccc(Cl)c1F [Idasanutlin (RG-7388)] | 96.7% and 98.2% | 86.3% | 116% | 131% | 86.5% | 102% | 102% | 118% |
| CC[C@H](C)n1cc(C)c2c(C(=O)NCc3c(C)cc(C)[nH]c3=O)cc(-c3ccc(N4CCNCC4)nc3)cc21 | 78.3% and 82.1% | 78.2% | 80.9% | 94.6% | 81.6% | 81.7% | 68% | 75.4% |

| Compound | cell viability (K562; SRSF2 genotype: SRSF2 P95H/wt) | cell viability (K562; SRSF2 genotype: SRSF2 wt/wt) | cell viability (MARIMO; SRSF2 genotype: SRSF2 P95H/wt) | cell viability (MARIMO; SRSF2 genotype: SRSF2 wt/wt) | cell viability (MOLM14; SRSF2 genotype: SRSF2 P95H/wt) | cell viability (MOLM14; SRSF2 genotype: SRSF2 wt/wt) | cell viability (OCI-AML2; SRSF2 genotype: P95H/wt) | cell viability (OCI-AML2; SRSF2 genotype: wt/wt) |
| --- | --- | --- | --- | --- | --- | --- | --- | --- |
| O=C(N/N=C/c1ccc(O)c(O)c1)c1cc2ccccc2cc1O [Dynasore] | 88.5% and 89.6% | 96% | 72.8% | 78.7% | 94.2% | 94.4% | 80% | 73% |
| Oc1cc(O)c2c(c1)OC(c1ccc(O)c(O)c1)C(OC1(c3ccc(O)c(O)c3)Oc3cc(O)cc(O)c3C(O)C1O)C2 (stereo not given) [Proanthocyanidins] | 102% and 105% | 104% | 107% | 98.7% | 89.9% | 102% | 92.6% | 101% |
| COc1ccccc1N1CCN(CCCNc2cc(=O)n(C)c(=O)n2C)CC1 [Urapidil hydrochloride] | 102% and 95.6% | 96.9% | 97.8% | 102% | 99.6% | 98% | 96.8% | 95.2% |
| CN(C)CCOC(c1ccccc1)c1ccccc1 [Diphenhydramine HCl (Benadryl)] | 91.2% and 88.2% | 85.9% | 76.8% | 91.7% | 88.3% | 85.8% | 87.8% | 92.3% |
| COC(=O)[C@@]1(C)CC[C@]2(C(=O)O)CC[C@]3(C)C(=CC[C@@H]4[C@@]5(C)C[C@H](O)[C@H](O[C@@H]6OC[C@@H](O[C@@H]7O[C@H](CO)[C@@H](O)[C@H](O)[C@H]7O)[C@H](O)[C@H]6O)[C@@](C)(CO)[C@@H]5CC[C@]43C)[C@@H]2C1 [Esculentoside A] | 110% and 105% | 105% | 104% | 108% | 108% | 107% | 96.8% | 105% |
| Cc1nc(=O)c2cc(CN(C)c3ccc(C(=O)N[C@@H](CCC(=O)O)C(=O)O)s3)ccc2[nH]1 [Raltitrexed (Tomudex)] | 94.9% and 108% | 58.7% | 94.3% | 105% | 104% | 80.6% | 106% | 118% |
| C=C(C)[C@@H]1CC[C@]2(C=O)CC[C@]3(C)[C@H](CC[C@@H]4[C@@]5(C)CC[C@H](O)C(C)(C)[C@@H]5CC[C@]43C)[C@@H]12 [Betulinicaldehyde] | 101% and 97.2% | 102% | 95.1% | 94.2% | 103% | 98% | 94.5% | 92% |
| Cc1nc(NC(=O)N2CCC[C@H]2C(N)=O)sc1-c1csc(C(C)(C)C)n1 | 98.3% and 99.5% | 89.9% | 64.9% | 63.3% | 72% | 86.6% | 61.8% | 61.9% |
| CN1C(C(=O)Nc2ccccn2)=C(O)c2ccccc2S1(=O)=O [Piroxicam (Feldene)] | 99.5% and 103% | 100% | 97.3% | 106% | 97.6% | 105% | 104% | 105% |
| CC(C)Oc1ccc(C(=O)N[C@H](CNC(=O)CN(C)C)Cc2ccc(-c3cn4cccc([C@H](C)O)c4n3)cc2)cc1Cl | 20.3% and 30.1% | 36.2% | 34.6% | 26.3% | 9.14% | 1.72% | 12.4% | 14.5% |
| Cc1ccc(O)c(O)c1 [4-Methylcatechol] | 94.8% and 90.4% | 98.3% | 61.1% | 89.5% | 75.4% | 85.3% | 94% | 90.9% |
| Cc1ccc(-c2n[nH]c3c2C(c2cccc(O)c2)N(c2ccc(C(=O)O)cc2)C3=O)cc1 (stereo not given) | 104% and 100% | 105% | 101% | 106% | 100% | 107% | 104% | 106% |
| COC(=O)Nc1nc2cc([S+]([O-])c3ccccc3)ccc2[nH]1 (stereo not given) [Oxfendazole] | 50.5% and 57.7% | 58.5% | 55.2% | 49.4% | 70.5% | 70.4% | 80% | 78% |
| CN(C)[C@@H](CCOc1cccc2ccccc12)c1ccccc1 [Dapoxetine hydrochloride (Priligy)] | 65.8% and 82.9% | 73% | 52.7% | 59% | 53.9% | 58.8% | 58.9% | 63.1% |
| CN(CCO)CC(O)Cn1cnc2c1c(=O)n(C)c(=O)n2C (stereo not given) [Xanthinol Nicotinate] | 99.3% and 90.3% | 97.9% | 98.2% | 105% | 95.4% | 97.7% | 73.7% | 90.5% |
| C[C@@H]1CCCC2=CC(=O)[C@@H]3[C@@H](C3(C)C)[C@]21C [Aristolone] | 107% and 96.8% | 101% | 95.8% | 103% | 112% | 99% | 98.3% | 109% |
| O=Cc1ccc(O)c(O)c1 [3,4-Dihydroxybenzaldehyde] | 95.8% and 92.8% | 93.7% | 77.4% | 91.9% | 91.3% | 99.4% | 88.9% | 92.4% |
| COc1cc(C(=O)OCCCCNC(=N)N)cc(OC)c1O [Leonurine] | 105% and 99% | 95.2% | 98.4% | 112% | 95.2% | 104% | 94.4% | 107% |
| CCC(CC)n1ccc2c(C(=O)NCc3c(C)cc(C)[nH]c3=O)cc(C#N)cc21 | 107% and 101% | 95.5% | 103% | 112% | 100% | 100% | 95% | 102% |
| O=C(O)CSc1nnc(Br)n1-c1ccc(C2CC2)c2ccccc12 [Lesinurad] | 98.3% and 93.5% | 97.5% | 95.1% | 108% | 98.7% | 101% | 96.9% | 100% |
